Screening results: PubChem, National Center for Advancing Translational Sciences (NCATS)
NPC1 promoter act: activates the NPC1 promoter; Huh7 NPC1 promoter luciferase reporter, 24 h; Potency, µM (highest dose often 9.22 µM), inactives show top-dose activation, most hits filed as activators; hit rate 2.4% among 320,000; AID 485313; further: % of control where 0% means no effect; nearly all actives have a fitted effect of over 60% in size
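Huh7 cells stably carrying NPC1 promoter–luciferase, plated in Opti-MEM with 10% FBS for 2 h, were exposed to compound in DMSO for 24 h at 37 °C; luciferase reagent was added for 10 min and luminescence read.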
ELG1 genotox: genotoxicity induction in ELG1-luciferase HEK293T cells | HEK293T ELG1-luciferase reporter, luminescence, 16 h | Potency, µM (highest dose often 46 µM), for inactives: at the top dose activity change, positive = activation, actives largely listed as activators | hit rate 1.3% among 330,000; further: % of control where 0% means no effect; nearly all actives have a fitted effect of over 60% in size
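DMSO vehicle served as control against compound-treated ELG1-luciferase HEK293T cells; exposure lasted 16 hr at 37 °C and 5% CO2, followed by ONE-Glo luminescence detection after 30 min.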
Rab9 promoter act: activators of Rab9 promoter; Huh7 Rab9 promoter-luciferase reporter, luminescence, 24 h; Potency, µM (series often up to 9.22 µM), for the others: top-dose activation, negative = inhibition, usual class: activators; hit rate 2.8% among 320,000; AID 485297; further: % of control where 0% means no effect; nearly all actives have a fitted effect of over 60% in size
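Huh7 reporter line, Rab9 promoter upstream of luciferase. Compound exposure 24 h at 37 °C in reduced-serum medium with 10% FBS. Read-out: luminescence.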
KinaseGlo FLuc: counter-screen: inhibitors of Kinase-Glo firefly luciferase; Q27757; Kinase-Glo luciferase, ATP luminescence, 8 min; Potency, µM (top dose mostly 38.3 µM), inactives show at the top dose activity change, negative = inhibition, usual class: inhibitors; hit rate 0.28% among 200,000; further: on the % scale 0 is the no-effect control and ±100 the full control effect; nearly all actives have a fitted effect of over 60% in size
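Light output from Kinase-Glo luciferase with luciferin and 10 uM ATP in 50 mM imidazole pH 7.2, KCl, MgCl2, Tween 20, BSA; compound pin-delivered, 8-min ambient incubation, then luminescence read.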
SMN2 splice up: enhancers of SMN2 splice variant expression; Potency, µM (top dose mostly 46.1 µM), inactives show top-dose activity change, positive = activation, usual class: activators; hit rate 2.8% among 210,000; HEK293 SMN2-luciferase splicing reporter, luminescence, 30-36 h; further: % of control where 0% means no effect; nearly all actives have a fitted effect of over 55% in size
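HEK293 cells carry an SMN2 […]–luciferase reporter in which exon 7 inclusion puts luciferase in frame. Cells were plated 10-12 h before compound addition, then incubated 30-36 h at 37C. ONE-Glo luminescence was read; sodium butyrate at 4.5 mM final served as control.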
FLuc modulator: inhibits or activates purified firefly luciferase, miR-21 counter-screen; P08659; purified FLuc, Km substrates, luminescence inhibition; Potency, µM (series often up to 57.5 µM), for the others: at the highest dose activity change, negative = inhibition, most hits filed as inhibitors; hit rate 6.9% among 360,000; AID 588342;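 further: plate controls were vehicle for no effect and reference inhibitor for full effect; nearly all actives have a fitted effect of over 55% in size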
Target sequence (P08659 whole entry, looked up): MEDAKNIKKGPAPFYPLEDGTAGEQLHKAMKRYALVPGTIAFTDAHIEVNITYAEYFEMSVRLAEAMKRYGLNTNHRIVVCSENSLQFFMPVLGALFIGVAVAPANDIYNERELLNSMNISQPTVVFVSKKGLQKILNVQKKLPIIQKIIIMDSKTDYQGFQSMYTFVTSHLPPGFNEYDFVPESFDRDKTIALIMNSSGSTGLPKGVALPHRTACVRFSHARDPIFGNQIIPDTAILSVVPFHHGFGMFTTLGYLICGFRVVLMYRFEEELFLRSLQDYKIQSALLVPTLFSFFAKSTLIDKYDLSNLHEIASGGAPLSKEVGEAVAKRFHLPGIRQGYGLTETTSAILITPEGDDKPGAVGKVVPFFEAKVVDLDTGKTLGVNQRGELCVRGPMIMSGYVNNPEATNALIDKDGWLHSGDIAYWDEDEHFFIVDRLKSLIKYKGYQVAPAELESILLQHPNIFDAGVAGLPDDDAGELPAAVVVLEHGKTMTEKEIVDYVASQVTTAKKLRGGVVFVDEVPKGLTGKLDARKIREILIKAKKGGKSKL
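Purified P. pyralis luciferase (10nM final) with 10uM D-luciferin and 10uM ATP (Km levels) in 50mM Tris acetate pH 7.5, 10mM Mg acetate, 0.01% Tween-20, 0.05% BSA; qHTS 6-point titration, ~60 µM downward; luminescence read.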
Starred values were filed as active, the others as inactive; ? = inconclusive; . = no result given; [ ] = dose if it differs, or a comment. Shown are actives, neighbours in structure and some others; about 7.5% of the full set was active somewhere. The call rests on the fitted dose curve; in most records, active means well fitted curve in the direction sought with a large enough effect; inconclusive means small, poorly fitted or top-dose-only effect, or another doubt; inactive means no such curve, though single readings can be large; an effect the other way counts as inactive or inconclusive. Potency means the concentration at half of the fitted maximal effect.

SMILES	NPC1 promoter act	ELG1 genotox	Rab9 promoter act	KinaseGlo FLuc	SMN2 splice up	FLuc modulator
CCOC(=O)c1c(-c2ccc(C)cc2)csc1NC(=O)c1cc(=O)c2cc(C)ccc2o1	.	.	.	.	0.4%	?
COCCn1c(C)cc(C2=NNC(=Nc3ccccc3)SC2)c1C	0.355µM*	?	0.398µM*	-2.7%	?	0.757µM*
Cn1c(=O)c2c([nH]c(=O)n2Cc2ccc(Cl)cc2Cl)n(C)c1=O	.	.	.	.	7.3%	-17.4%
O=C(CN1CC(c2ccccc2)CC1=O)OCc1ccccc1F (configuration not stated)	6.5%	0.2%	11.6%	2.9%	?	12µM*
CC(C)C[C@@H]1NC(=O)[C@H](Cc2ccc(O)cc2)NC(=O)[C@H](CCC(N)=O)NC(=O)c2cc([N+](=O)[O-])cc(I)c2NCC[C@@H](C(N)=O)NC1=O	-4.4%	0.7%	1.9%	2.9%	17.8µM*	-0.3%
Cc1cc(N2CCC(C)CC2)nc2ccc(NC(=O)CCC(=O)N3CCN(c4ccccc4F)CC3)cc12	.	.	.	.	-11.7%	4.78µM*
C=CCn1c(C)cc(C2=NNC(=NCc3ccccc3)SC2)c1C	?	?	2.24µM*	-2.4%	12.6µM*	19µM*
Cc1c(NC(=O)CN2CCN(c3ccc(O)cc3)CC2)c(=O)n(-c2ccccc2)n1C	-5.4%	2.6%	2.1%	-0.4%	4.4%	-4.8%
CCOc1ccccc1CNC(=O)c1ccc(Cn2c(SCc3ccccc3)nc3cccnc32)cc1	.	.	.	.	-5.7%	2.69µM*
Cc1ccc(C)c(NC(=O)c2cnc3n(c2=O)CCS3)c1	?	15.0%	4.47µM*	-4.8%	?	-18.1%
CCc1ccc(-n2c(SCc3cccc(F)c3)nc3[nH]ncc3c2=O)cc1	.	.	.	.	.	-9.2%
O=C(O)CCC(=O)c1ccc(Cl)cc1	.	.	.	-3.1%[7.66 µM]	-14.0%[9.22 µM]	.
O=C(Nc1nc2ccc(S(=O)(=O)N3CCCC3)cc2s1)c1ccccn1	26.3%	-7.5%	?	2.3%	-22.0%	?
Cc1cc(C)n(Cc2cccc(C(=O)N/N=C/c3ccncc3)c2)n1	-4.7%	1.3%	1.4%	.	.	-13.2%
O=C(O)C1(O)CC(O)C(O)C(O)C1 (configuration not stated)	.	.	.	-0.6%	-7.5%	.
CC(=O)Nc1cc(-c2ccc(Cl)cc2)[nH]n1	3.55µM*	?	?	-7.5%	22.4µM*	?
O=C(CNC(=S)NC(=O)C1CCCCC1)c1ccccc1	29.8%	?	?	-2.7%	?	12µM*
CC1C(=O)N2CCCc3cc(S(=O)(=O)NCc4ccccc4Cl)cc1c32 (configuration not stated)	2.2%	-5.2%	-3.6%	.	.	0.0%
CCOC(=O)c1sc(NC(=O)CSc2nc3c(cc2C#N)CCCCC3)c(C#N)c1C	29.3%	-3.9%	17.6%	-1.1%	4.3%	-6.0%
COC(=O)[C@@]1(Cc2ccc(OC)cc2)[C@H]2c3cc(C(=O)N4CCCC4)n(Cc4cc(F)c(F)c(F)c4)c3C[C@H]2CN1C(=O)c1ccccc1	.	.	.	-0.4%	-14.9%	.
CCCN1C(=O)c2ccc(C(=O)Nc3ccccc3C(=O)O)cc2C1=O	?	9.8%	21.6%	.	.	3.79µM*
O=C(OCC(=O)N1CCCc2ccccc21)c1cc(Br)ccc1O	-0.7%	-0.2%	4.1%	.	.	-6.7%
N#C/C(=C\c1ccc(-c2ccccc2)o1)C(=O)Nn1cnnc1	-1.4%	1.3%	-1.4%	-1.7%	-1.9%	19µM*
CCSc1nnc(NC(=O)c2cccnc2)s1	?	?	28.7%	-1.7%	?	?
COc1ccc(OC)c(-c2csc(NC(=O)Cc3ccccc3F)n2)c1	14.4%	-31.2%	4.1%	.	.	10.7µM*
SMILES	NPC1 promoter act	ELG1 genotox	Rab9 promoter act	KinaseGlo FLuc	SMN2 splice up	FLuc modulator
Nc1ccc2nc(-c3cccc(-c4nc5ccc(N)cc5[nH]4)c3)[nH]c2c1	-3.1%	-4.5%	-11.2%[1.84 µM]	.	.	7.57µM*
O=C(N/N=C/c1ccc(F)cc1)c1sccc1OCc1ccc(F)cc1	-17.9%	11.6%	-7.7%	-4.1%	4.5%	9.53µM*
c1ccc(OCCn2c(-c3ccco3)nc3ccccc32)cc1	17.9%	6.2%	17.7%	1.8%	13.0%	?
COC(=O)c1cc2c(s1)CS(=O)C2 (configuration not stated)	2.51µM*	?	3.98µM*	0.1%	?	13.5µM*
CCOC(=O)c1ccc(CN(Cc2ccccc2C)S(=O)(=O)c2ccc(C(C)(C)C)cc2)cc1	.	.	.	.	.	1.5%
O=S(=O)(c1ccc(-c2cc(C(F)(F)F)on2)s1)N1CCN(c2ccccc2F)CC1	.	.	.	.	.	-4.5%
CCOc1cc(C(=O)N2CC(=O)Nc3ccc(F)cc3C2c2ccccc2)cc(OCC)c1OCC (configuration not stated)	.	.	.	.	-1.9%	-9.8%
CCOc1cc(C=O)ccc1OCc1cc(=O)n2cc(C)ccc2n1	0.0%	0.6%	1.0%	0.0%	-5.7%	1.2%
COc1cc(C2Nc3ccccc3C(=O)N2c2ccc3c(c2)OCCO3)ccc1OCC(C)C (configuration not stated)	1µM*	1.84µM*	0.562µM*	-0.3%	3.16µM*	15.1µM*
COc1ccc(-n2nc3ccc(NC(=O)c4ccc(C#N)cc4F)cc3n2)cc1Cl	.	.	.	.	8.0%	-1.7%
Cc1ccc2nc(-c3ccncc3)cc(C(=O)N3CCOCC3)c2c1	-2.9%	-3.5%	-0.6%	.	.	-1.6%
CS(=O)(=O)N(Cc1ccc(Cl)cc1)c1ccc(C(=O)NCCC2=CCCCC2)cc1	0.9%	0.5%	-2.4%	-0.7%	0.0%	2.0%
CN(C(=O)c1cc(-c2ccc3c(c2)OCO3)on1)c1ccccc1	2.51µM*	18.3µM*	2.51µM*	.	.	15.1µM*
COC(=O)Cn1ncc(N(C)Cc2ccccc2)c(Cl)c1=O	2.51µM*	?	?	.	.	12µM*
COc1ccc(CNC(=O)C(c2ccco2)N(C(=O)c2ccccn2)c2ccccc2)cc1 (configuration not stated)	0.891µM*	?	0.891µM*	-7.3%	.	6.75µM*
Cc1cc(C(=O)OCC(=O)c2ccc(Br)s2)no1	-9.9%	0.4%	-0.4%	9.9%	-6.9%	9.53µM*
N#Cc1ccc(/C=N/NC(=O)c2ccccc2F)cc1	23.1%	?	10.4%	-2.2%	?	?
CC(C)(C)NC(=O)Nc1nnc(SCC(=O)NC2CCCCC2)s1	16.9%	1.1%	19.6%	.	.	10.7µM*
COC(=O)c1cc(C)[nH]c2c(C)cc3nc4ccccc4c3c12	1.8%	-10.0%	-0.4%	.	.	-9.5%
CCOC(=O)c1ccc(N2CCN(c3cc(Cl)ccc3C)CC2)c(NC(=O)Nc2cccc(OC)c2)c1	.	.	.	.	.	6.4%
CC1CC(C)CN(C(=O)C(C)N2CCN(S(=O)(=O)c3ccc(Br)s3)CC2)C1 (configuration not stated)	.	-5.7%	.	.	.	.
Cn1c(CCN2CCOCC2)nc2cc(NC(=O)c3cccs3)ccc21	-2.8%	-0.7%	-4.0%	2.0%	7.2%	0.6%
COc1ccc(CCNC(=O)c2cc(-c3ccc(C)c(C)c3)nc3ccccc23)cc1OC	.	.	.	.	.	2.69µM*
Nc1cccc2c1C(=O)N(C(=O)c1ccco1)C2=O	-5.7%	-0.1%	0.9%	.	.	-11.2%
COc1nc(C)ccc1-c1noc(-c2ccccn2)n1	1.26µM*	1.16µM*	0.562µM*	-21.6%	8.91µM*	6.01µM*
COc1ccc(-n2c(C)nc3cc(C(=O)NC4CCCC4)ccc32)cc1	.	.	.	.	.	-0.5%
